# Results as given in PubChem BioAssay (Tox21).
# “And” between values parts separate entries of the source, which are not always exact repeats. Equal values may be shown once. A number with no mark means an inactive call. Results filed as inconclusive are left out. Entries that show only a call come without a potency. The source made the active and inactive calls. Unless noted, the call rests on the fitted dose curve; in most records, active means well fitted curve in the direction sought with a large enough effect in the repeat runs; inconclusive means weak or mixed curves; inactive means no such curve, though single readings can be large; an effect the other way counts as inactive or inconclusive.
# Assays:
# [1] = molecular target: Thyrotropin receptor (Homo sapiens) (UniProt P16473); assay: qHTS assay to identify small molecule agonists of the thyroid stimulating hormone receptor (TSHR) signaling pathway (AID 1224843; calls by dose curve; further: nearly all actives have a fitted effect of over 45% in size)
# Method in brief: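 Cell line HEK293 with TSHR; density 800/well. Exposure 30 min RT. Readout HTRF cAMP (cAMP-d2/anti-cAMP-cryptate), 1 h RT before reading.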
# [2] = qHTS assay to identify small molecule agonists of the hypoxia (HIF-1) signaling pathway - cell viability counter screen (AID 1224844; calls by dose curve; further: nearly all actives have a fitted effect of over 50% in size)
# Method in brief: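 HRE-bla ME-180 cells in medium with 0.5% dialyzed FBS were preincubated 5 hrs at 37C, exposed to compounds for 17 hrs, then viability was read as CellTiter-Glo luminescence after 30 min at room temperature, in the reporter wells.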
# [3] = qHTS assay to identify small molecule agonists of H2AX (AID 1224845; active means well fitted activation curve with a large enough effect in the signal ratio in the repeat runs, not every such curve was filed as active; the % refers to the signal ratio; further: potency means the concentration at half of the fitted maximal effect)
# Method in brief: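 Wild-type CHO-K1 cells plated overnight, then exposed 3 hr at 37C to compounds at 15 concentrations (0.76% DMSO). Lysed, then HTRF anti-pH2AX(S139)-cryptate/anti-H2AX-d2 detection after 24 hr at room temperature; emissions 665 and 620 nm.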
# [4] = qHTS assay to identify small molecule agonists of the hypoxia (HIF-1) signaling pathway (AID 1224846; active means well fitted activation curve with a large enough effect in the signal ratio in the repeat runs, not every such curve was filed as active; the % refers to the signal ratio)
# Method in brief: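 HRE-bla ME-180 cells (beta-lactamase reporter under hypoxia response element) were plated at 2,000 cells/well in medium with 0.5% dialyzed FBS, rested 5 hrs, then given compounds in DMSO for 17 hrs at 37C, 5% CO2. Reporter induction was read with CCF4-AM FRET substrate.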
# [5] = qHTS RealTime-Glo MT Cell Viability Assay in HepG2 cells - 24 hour (AID 1224867); further: nearly all actives have a fitted effect of over 50% in size
# Method in brief: (§1)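 Cells + NanoLuc/prosubstrate dispensed (600 cells/well) → 5 h at 37 C/5% CO2 → compounds in DMSO transferred → 40 h incubation at 37 C, luminescence read at 0, 8, 16, 24, 32, 40 h.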
# [6] = qHTS RealTime-Glo MT Cell Viability Assay in HEK293 cells - 32 hour (AID 1224868); further: nearly all actives have a fitted effect of over 50% in size; further: potency means the concentration at half of the fitted maximal effect
# Method in brief: (§2)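 Tox21 10K qHTS, HEK293, 600 cells/well, RealTime-Glo reagent co-dispensed with cells; 5 h preincubation, compound by pintool, 37 C, luminescence at 0–40 h.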
# [7] = A CellTox Green Cytotoxicity Assay to monitor cytotoxicity in HEK293 cells - 0 hour (AID 1224869); further: nearly all actives have a fitted effect of over 50% in size
# Method in brief: (§3)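 HEK293 cells premixed with CellTox Green dye were seeded at 600 cells/well and left 5 h at 37 C/5% CO2 before pin transfer of 23 nL compound in DMSO. Fluorescence from dye bound to dead-cell DNA was read during 40 h treatment.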
# [8] = qHTS RealTime-Glo MT Cell Viability Assay in HepG2 cells - 40 hour (AID 1224870); further: nearly all actives have a fitted effect of over 50% in size; further: potency means the concentration at half of the fitted maximal effect
# Method in brief: (§4)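 HepG2 cells mixed with RealTime-Glo MT reagents (NanoLuc plus cell-permeant prosubstrate) were seeded at 600 cells/well, incubated 5 h at 37 C/5% CO2, then pinned with compounds in DMSO; nonlytic luminescence tracked viability during 40 h treatment.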
# [9] = A CellTox Green Cytotoxicity Assay to monitor cytotoxicity in HEK293 cells - 40 hour (AID 1224871); further: nearly all actives have a fitted effect of over 45% in size; further: potency means the concentration at half of the fitted maximal effect
# Method in brief: as §3
# [10] = qHTS RealTime-Glo MT Cell Viability Assay in HEK293 cells - 16 hour (AID 1224872)
# Method in brief: as §2
# [11] = qHTS RealTime-Glo MT Cell Viability Assay in HepG2 cells - 8 hour (AID 1224873); further: nearly all actives have a fitted effect of over 55% in size
# Method in brief: as §4
# [12] = qHTS RealTime-Glo MT Cell Viability Assay in HEK293 cells - 40 hour (AID 1224874); details: RealTime-Glo luminescence; max response: stronger effect = lower value; further: nearly all actives have a fitted effect of over 50% in size
# Method in brief: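 HEK293 cells mixed with RealTime-Glo reagents (NanoLuc plus cell-permeant prosubstrate) at 600 cells/well, preincubated 5 h at 37 C/5% CO2, then given 23 nL compound in DMSO. Nonlytic luminescence from viable cells was read at 0, 8, 16, 24, 32 and 40 h.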
# [13] = A CellTox Green Cytotoxicity Assay to monitor cytotoxicity in HEK293 cells - 24 hour (AID 1224875); further: nearly all actives have a fitted effect of over 45% in size
# Method in brief: as §3
# [14] = A CellTox Green Cytotoxicity Assay to monitor cytotoxicity in HepG2 cells - 16 hour (AID 1224876); further: nearly all actives have a fitted effect of over 45% in size; further: potency means the concentration at half of the fitted maximal effect
# Method in brief: (§5)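 HepG2 cells were seeded together with the CellTox Green dye at 600 cells/well, left 5 h at 37 C/5% CO2, then given compounds in DMSO. Fluorescence from dye bound to dead-cell DNA was read repeatedly over 40 h of treatment at 37 C.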
# [15] = qHTS RealTime-Glo MT Cell Viability Assay in HepG2 cells - 32 hour (AID 1224877); further: nearly all actives have a fitted effect of over 55% in size
# Method in brief: as §1
# [16] = A CellTox Green Cytotoxicity Assay to monitor cytotoxicity in HepG2 cells - 24 hour (AID 1224878); further: nearly all actives have a fitted effect of over 45% in size; further: potency means the concentration at half of the fitted maximal effect
# Method in brief: as §5
# [17] = A CellTox Green Cytotoxicity Assay to monitor cytotoxicity in HepG2 cells - 40 hour (AID 1224879); further: nearly all actives have a fitted effect of over 40% in size; further: potency means the concentration at half of the fitted maximal effect
# Method in brief: as §5
# [18] = qHTS assay to identify small molecule agonists of H2AX - cell viability counter screen (AID 1224847; calls by dose curve; further: nearly all actives have a fitted effect of over 30% in size; further: potency means the concentration at half of the fitted maximal effect)
# Method in brief: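 CHO-K1 wt, 1000 cells/well, o/n 37C; cpds 15 conc, 3 h 37C, 0.76% DMSO; CellTiter-Glo, 30 min RT, luminescence.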
# [19] = qHTS assay to identify small molecule agonists of the estrogen related receptor (ERR) signaling pathway from Tox21 library (AID 1224849; calls by dose curve; further: nearly all actives have a fitted effect of over 15% in size); details: ERR reporter cell line, ONE-Glo luciferase, 18 h; at 92.4 µM (top of the series) unless noted
# Method in brief: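 ERR reporter cell line (NTP) seeded, rested 6 h at 37 C/5% CO2, then pinned with Tox21 compounds in DMSO. After 18 h at 37 C, ONE-Glo luciferase luminescence was read following 30 min at room temperature.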
# Thyrotropin receptor (Homo sapiens), sequence (P16473 whole entry, looked up): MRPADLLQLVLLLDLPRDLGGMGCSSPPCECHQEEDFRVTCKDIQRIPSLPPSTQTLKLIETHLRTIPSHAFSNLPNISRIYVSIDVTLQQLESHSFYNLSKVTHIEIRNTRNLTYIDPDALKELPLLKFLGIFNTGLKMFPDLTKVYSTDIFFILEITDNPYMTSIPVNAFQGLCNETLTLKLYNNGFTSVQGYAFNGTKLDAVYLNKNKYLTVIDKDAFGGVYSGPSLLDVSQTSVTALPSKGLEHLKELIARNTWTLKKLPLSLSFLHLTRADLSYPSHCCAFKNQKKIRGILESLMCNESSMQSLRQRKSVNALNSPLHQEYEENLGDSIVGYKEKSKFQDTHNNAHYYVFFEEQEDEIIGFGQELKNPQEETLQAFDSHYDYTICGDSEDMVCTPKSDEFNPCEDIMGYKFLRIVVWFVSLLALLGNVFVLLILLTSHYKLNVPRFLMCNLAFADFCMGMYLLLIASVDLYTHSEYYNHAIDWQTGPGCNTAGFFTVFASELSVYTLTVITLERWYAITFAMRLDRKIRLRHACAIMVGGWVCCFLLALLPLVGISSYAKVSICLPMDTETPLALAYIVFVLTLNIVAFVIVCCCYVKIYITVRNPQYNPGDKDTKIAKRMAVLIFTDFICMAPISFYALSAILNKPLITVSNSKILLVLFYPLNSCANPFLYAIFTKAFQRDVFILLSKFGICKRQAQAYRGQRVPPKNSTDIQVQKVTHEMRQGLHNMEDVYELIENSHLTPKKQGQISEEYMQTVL
Compound,Potency [1],Potency [2],Potency [3],outcome [4],Potency [5],Potency [6],Potency [7],Potency [8],Potency [9],Potency [10],Potency [11],max response [12] [%],Potency [13],Potency [14],Potency [15],Potency [16],Potency [17],Potency [18],"activity change, positive = activation [19] [%]"
CCn1nc(C)c2c1C(=O)NCC(c1ccc(O)cc1)=N2,inactive,inactive,inactive,inactive,inactive,inactive,inactive,inactive,inactive,inactive,inactive,0.626,inactive,inactive,inactive,inactive,inactive,–,–
COCc1c(C(C)C)nc(C(C)C)c(/C=C/[C@@H](O)C[C@@H](O)CC(=O)O)c1-c1ccc(F)cc1,inactive,inactive,inactive,inactive,–,–,inactive,–,–,–,–,–,inactive,inactive,–,301 nM (active) and 4.32 µM (active),379 nM (active) and 4.84 µM (active),inactive,–
CCC(C)(O)CCC=C(C)C (stereo not given),inactive,inactive,inactive,inactive,inactive,inactive,inactive,inactive,inactive,inactive,inactive,-9.96,inactive,inactive,–,inactive,inactive,inactive,–
COc1cc2[nH]c(=O)[nH]c(=O)c2cc1OC,inactive,inactive,inactive,inactive,inactive,inactive,inactive,inactive,inactive,inactive,inactive,1.95,inactive,inactive,–,inactive,inactive,inactive,–
Fc1c(F)c(F)c(Br)c(F)c1F,inactive,inactive,inactive,inactive,–,inactive,inactive,inactive,inactive,inactive,inactive,0.266,inactive,inactive,inactive,inactive,inactive,inactive,–
CCCOCCOCCO,inactive,inactive,inactive,inactive,–,inactive,inactive,inactive,inactive,inactive,inactive,2.29,–,inactive,inactive,inactive,inactive,inactive,–
CC(C)(CCl)c1ccccc1,inactive,inactive,inactive,inactive,–,inactive,inactive,inactive,inactive,inactive,inactive,–,inactive,inactive,inactive,inactive,inactive,inactive,–
CCCCCCCCCCCC[N+](C)(C)CCCS(=O)(=O)[O-],inactive,inactive,inactive,inactive,inactive,inactive,inactive,inactive,–,inactive,inactive,-0.977,–,inactive,inactive,inactive,inactive,inactive,–
Cc1cc(O)c(C(C)C)cc1Cl,inactive,inactive,inactive,inactive,–,inactive,inactive,inactive,38.9 µM (active),inactive,inactive,–,–,24.5 µM (active),inactive,27.5 µM (active),34.7 µM (active),89.8 µM (active),–
CCCCCCCCCOC(C)=O,inactive,inactive,inactive,inactive,–,inactive,inactive,inactive,inactive,inactive,inactive,-10.8,–,inactive,inactive,inactive,inactive,inactive,–
O=C(CCCCCCCCC#CI)Oc1ccccc1,inactive,inactive,inactive,inactive,–,–,inactive,2.39 µM (active),inactive,inactive,–,–,–,inactive,–,inactive,inactive,inactive,–
C=CCOC(=O)/C=C\C(=O)OCC=C,inactive,inactive,inactive,inactive,inactive,–,inactive,inactive,inactive,inactive,inactive,–,inactive,inactive,inactive,inactive,inactive,inactive,–
CO/N=C1\CN(c2nc3c(cc2F)c(=O)c(C(=O)O)cn3C2CC2)CC1CN (stereo not given),inactive,inactive,inactive,inactive,inactive,inactive,inactive,inactive,inactive,inactive,inactive,8.45,–,inactive,inactive,inactive,inactive,inactive,–
Nc1nc(Cl)nc2c1ncn2[C@@H]1O[C@H](CO)[C@@H](O)[C@@H]1F,inactive,inactive,1.56 µM (active),inactive,inactive,4.77 µM (active),inactive,inactive,–,–,inactive,–,–,inactive,inactive,inactive,–,inactive,–
Cc1ccc(S(=O)(=O)NC2CCCCC2)cc1,inactive,inactive,inactive,inactive,inactive,–,inactive,inactive,–,inactive,inactive,–,inactive,inactive,–,inactive,inactive,–,-34.7
COCC(O)CO (stereo not given),inactive,inactive,inactive,inactive,inactive,inactive,inactive,inactive,inactive,inactive,inactive,–,–,inactive,inactive,inactive,inactive,inactive,–
